Laboratory results: PubChem BioAssay (NCI)
This is part of a sample that, as a whole, favours compounds with a hit. Of some 83,000 tested, about 20% had one in any assay.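 How to read the values: 0–100, growth inhibition (40 = 60% inhibited); 0, no net growth; -100 to 0, cell death (-40 = 40% of starting cells died; -100 = all dead).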 Unmarked numbers belong to inactive results. The source made the active and inactive calls. How the source made its calls: active means growth percent below 10; inactive means the rest.

Assays:
Assay in all cases: NCI-60 one-dose screen, 48 h (100 = growth as untreated, 0 = no growth, -100 = all killed)
Details in all cases: 10 µM
DU-145 prostate = test system: DU-145 prostate
K-562 leukemia = test system: K-562 leukemia
MALME-3M melanoma = test system: MALME-3M melanoma
MDA-MB-231 breast = test system: MDA-MB-231 breast
RXF 393 renal = test system: RXF 393 renal
SF-268 CNS = test system: SF-268 CNS
SF-295 CNS = test system: SF-295 CNS
SF-539 CNS = test system: SF-539 CNS
UACC-257 melanoma = test system: UACC-257 melanoma
M14 melanoma = test system: M14 melanoma
HCT-15 colon = test system: HCT-15 colon
HT29 colon = test system: HT29 colon
SNB-75 CNS = test system: SNB-75 CNS
SNB-19 CNS = test system: SNB-19 CNS
U251 CNS = test system: U251 CNS
PC-3 prostate = test system: PC-3 prostate
SK-MEL-5 melanoma = test system: SK-MEL-5 melanoma
UACC-62 melanoma = test system: UACC-62 melanoma
LOX IMVI melanoma = test system: LOX IMVI melanoma
SK-MEL-28 melanoma = test system: SK-MEL-28 melanoma

Compound	growth (DU-145 prostate)	growth (K-562 leukemia)	growth (MALME-3M melanoma)	growth (MDA-MB-231 breast)	growth (RXF 393 renal)	growth (SF-268 CNS)	growth (SF-295 CNS)	growth (SF-539 CNS)	growth (UACC-257 melanoma)	growth (M14 melanoma)	growth (HCT-15 colon)	growth (HT29 colon)	growth (SNB-75 CNS)	growth (SNB-19 CNS)	growth (U251 CNS)	growth (PC-3 prostate)	growth (SK-MEL-5 melanoma)	growth (UACC-62 melanoma)	growth (LOX IMVI melanoma)	growth (SK-MEL-28 melanoma)
COc1ccc(/C=C2\CCCC3=C2NC(N)=NC3c2ccc(OC)cc2)cc1 (stereo not given)	109%	107%	99.6%	96.9%	99.3%	109%	104%	107%	91.2%	106%	92.9%	93.2%	87.4%	92.1%	90.6%	86.7%	56.2%	68%	73.6%	98.5%
NC1=NC(c2ccc(Cl)cc2)C2=C(N1)/C(=C/c1ccc(Cl)cc1)CCC2 (stereo not given)	97.2%	43.5%	97.7%	102%	34.5%	83.2%	67.5%	121%	79.4%	11%	58.3%	7.71% (active)	87.3%	85.7%	13.9%	79.5%	87.5%	74.4%	-69.6% (active)	99.2%
COc1ccc(-c2cc(-c3ccc(OC)c(OC)c3)nc(SCCCC(=O)NO)n2)cc1	-2.45% (active)	7.32% (active)	-6.87% (active)	-10% (active)	-46.6% (active)	2.03% (active)	-36.8% (active)	1.28% (active)	9.39% (active)	-41.5% (active)	2.78% (active)	4.72% (active)	-19% (active)	11.2%	-9.1% (active)	1.17% (active)	-65.2% (active)	-55.2% (active)	-79% (active)	19.2%
Cc1ccc(S(=O)(=O)N(C)CCCCCC(=O)O)cc1	102%	104%	98.5%	110%	103%	99%	92.7%	97.9%	98.2%	95.1%	97.8%	92.5%	94%	108%	104%	98.2%	105%	106%	95.4%	105%
COc1cc2cc(Oc3ccc(NC(=O)Nc4ccc(C(F)(F)F)cc4)cc3)c(C)nc2cc1OC	71.4%	57.1%	82.9%	80.9%	6.29% (active)	79.3%	56%	96.9%	66.5%	95.2%	75.4%	44.6%	41%	93.4%	15%	48.3%	47.4%	69.2%	56.4%	58.4%
CCOC(=O)c1cc(C(=O)c2ccc(OC)c(OC)c2)n2c1ccc1ccc3cccnc3c12	21.7%	14.7%	40.1%	45.2%	24.8%	51.8%	12%	9.16% (active)	51%	7.8% (active)	31.1%	6.74% (active)	18%	45.8%	24.8%	22.2%	17.4%	47.4%	31.6%	60.2%
O=C(CCl)Oc1ccc(OC(=O)CCl)cc1	88.6%	93.6%	88.4%	81.1%	109%	93.8%	108%	72.8%	89.1%	85.9%	94.1%	99.9%	75.3%	104%	101%	89.4%	82.2%	85%	89.3%	104%
CCN(CC)c1ccc(/C=C2\SC(=O)C(Nc3nnc(-c4cccnc4SCc4ccccc4)o3)C2=O)cc1 (stereo not given)	28.9%	14.5%	57.9%	39.4%	-13.2% (active)	57.3%	12.2%	13.8%	56.9%	-11.6% (active)	15.2%	3.09% (active)	44.1%	63.5%	3.89% (active)	16.9%	27.4%	30.2%	42.3%	50.8%
O=C(CCn1cnc2c(cc(-c3ccccc3)n2-c2ccccc2)c1=O)Nc1ccc(F)cc1	85.9%	67.3%	51.4%	68.7%	1.78% (active)	70%	77.8%	76.2%	86.2%	73.4%	81.4%	89.9%	4.9% (active)	72.9%	70.9%	68.6%	77.5%	63.2%	79.4%	80.5%
COc1cc(/C=C2\CCCC3=C2NC(N)=NC3c2cc(OC)c(OC)c(OC)c2)cc(OC)c1OC (stereo not given)	-9.85% (active)	6.43% (active)	-42.5% (active)	28.9%	-88% (active)	15.1%	-35.3% (active)	25.9%	-31.1% (active)	-36.1% (active)	-4.55% (active)	-35.4% (active)	45.7%	61.6%	-85.2% (active)	25.9%	-96.5% (active)	-41.1% (active)	-46.7% (active)	24.9%
O=[N+]([O-])c1ccc2ncccc2c1Cl	-26% (active)	12.1%	69%	21.2%	91.2%	38.9%	-0.464% (active)	12.9%	62.2%	49.5%	13.2%	9.81% (active)	73.9%	62.7%	35.9%	38.5%	89.3%	54.7%	20.9%	76.2%
S=C(SSC(=S)N(c1ccccc1)c1ccccc1)N(c1ccccc1)c1ccccc1	109%	104%	99%	114%	111%	97.8%	102%	109%	81.7%	101%	103%	96.6%	100%	99.4%	87.9%	81.9%	102%	103%	95.2%	111%
Oc1cccc(-c2nc3sccn3c2-c2ccncn2)c1	106%	90%	-8.47% (active)	81.4%	67.3%	106%	101%	98.8%	31%	19.4%	93.2%	54.8%	39.4%	111%	114%	84.6%	90.6%	14.5%	36.2%	33.9%
Nc1ncnc2c1ncn2C1(CO)OCC(O)C(O)C1O (stereo not given)	104%	110%	98.6%	109%	110%	95.3%	101%	96.5%	101%	97%	105%	88.8%	90.6%	103%	101%	103%	103%	105%	94.4%	105%
